According to PubChem BioAssay AID602410 (Johns Hopkins Ion Channel Center, 2012):
Out of some 340,000 compounds screened, about 2,800 (0.82%) were called active. The sample holds actives, similar compounds and a random draw of the others, so the mix is not that of the screen.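 Rule for the calls: active = B-score under library mean minus 4 SD, starting fluorescence ratio at most library mean plus 5 SD; inactive = the rest.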

These molecules were tested against Potassium channel subfamily K member 3 (Homo sapiens) (UniProt O14649) (assay: human KCNK3 channel inhibitors, primary screen, CHO cells, FluxOR thallium flux, B-score (AID 602410;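 for B-score: more negative B-score means stronger inhibition of thallium flux through KCNK3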)). Details: FluxOR fluorescence, at 10 µM; stronger effect = lower value.
Chain of Potassium channel subfamily K member 3 (Homo sapiens) (O14649 whole entry, looked up): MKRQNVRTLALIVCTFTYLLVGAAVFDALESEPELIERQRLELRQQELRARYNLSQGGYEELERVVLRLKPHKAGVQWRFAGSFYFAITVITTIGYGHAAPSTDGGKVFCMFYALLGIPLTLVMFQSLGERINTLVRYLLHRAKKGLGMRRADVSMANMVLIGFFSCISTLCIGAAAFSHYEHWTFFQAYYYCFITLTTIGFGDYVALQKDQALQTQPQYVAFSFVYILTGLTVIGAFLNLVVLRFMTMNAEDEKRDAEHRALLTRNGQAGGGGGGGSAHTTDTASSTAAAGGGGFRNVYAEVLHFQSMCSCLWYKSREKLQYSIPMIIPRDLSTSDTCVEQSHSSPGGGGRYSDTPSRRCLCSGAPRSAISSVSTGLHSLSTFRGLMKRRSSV

B-score, active:
O=C(Nc1cccc(S(=O)(=O)Nc2ccc(Cl)cc2)c1)c1ccc2c(c1)OCCO2 -9.14
CCc1ccc(-n2c(=S)sc3c(=O)n(-c4ccccc4OC)c(=S)[nH]c32)cc1 -11
CC(C)CCNC(=O)C(C)N(C(=O)Cn1nnc(-c2ccc(F)cc2)n1)C1CCCC1 (configuration not stated) -9.19
COCCNc1cc(-c2ccccc2)nc2cc(-c3cccc(F)c3)nn12 -8.74
Cc1cccc(NC(=O)CN2CCCN(S(=O)(=O)c3ccc(Br)s3)CC2)c1 -11.4
CCOC(=O)c1cc2cc(-c3c(C(=O)OCC)oc4cc(O)cc(O)c4c3=O)ccc2o1 -9.55
COc1ccc(-c2nc(CCNC(=O)c3ccc(Br)o3)cs2)cc1 -10.2
CSc1nnc2c(n1)OC(c1ccsc1)N(C(C)=O)c1ccccc1-2 (configuration not stated) -9.55
COc1cc(Cl)c(S(=O)(=O)N2CCN(Cc3ccc4c(c3)OCO4)CC2)cc1Cl -11.5
COC(=O)c1cc(NC2c3ccccc3C(=O)N2c2ccc(Cl)cn2)cc(C(=O)OC)c1 (configuration not stated) -10.8
N#Cc1ccc(S(=O)(=O)NCC(=O)OCC(=O)NCCc2ccccc2)cc1 -11.3
CC(NCc1cccs1)C(=O)Nc1cc(Cl)cc(Cl)c1 (configuration not stated) -9.85
O=C(N/N=C/c1sc(N2CCCCC2)nc1-c1cccs1)c1cccnc1 -10.7

B-score, inactive:
Cc1ccccc1NC(=O)Nc1ccccc1N1CCCCC1
C=CCn1c(SCc2cc(C(=O)OC)c(C)o2)nnc1-c1ccncc1
CC(=O)c1c(C)[nH]c(C(=O)Nc2cc(S(=O)(=O)N(C)C)ccc2C)c1C
CCCCCOc1ccc(/C=C/C(=O)NCCc2nc3ccccc3[nH]2)cc1OC
O=[N+]([O-])c1cc([N+](=O)[O-])c(Oc2cc(F)cc(F)c2F)cc1NN1CCCCC1
CCCC(c1nnnn1C(C)(C)C)N1CCN(Cc2ccccc2)CC1 (configuration not stated)
Cc1ccc2nc(N3C(=O)C(O)=C(C(=O)c4ccco4)C3c3cccc(O)c3)sc2c1 (configuration not stated)
Cc1ccc(S(=O)(=O)N2C[C@@H]3CCCC[C@@H]3[C@@H](C)[C@H]2c2cn(Cc3ccccc3)c3ccc(F)cc23)cc1
COc1ccc(CCNC(=O)c2ccccc2OCc2ccccc2)cc1
CC(NC(=O)Cn1cc(C(F)(F)F)cc(Cl)c1=O)c1ccccc1 (configuration not stated)
COc1ccc(OCCNS(=O)(=O)Cc2ccccc2)cc1
CCOc1ccc(-c2nc(N)ncc2-c2ccccc2OC)c(O)c1
CC(C(=O)NC1CCCC1)N(c1ccc(Oc2ccccc2)cc1)S(C)(=O)=O (configuration not stated)
O=C(OCC(O)C(O)COC(=O)c1ccccc1)c1ccccc1 (configuration not stated)
O=C(COC(=O)/C=C/c1ccc(S(=O)(=O)N2CCCCCC2)cc1)NCc1ccccc1Cl
COc1c(N2CCN(C(=S)Nc3ccccc3F)C(C)C2)c(F)cc2c(=O)c(C(=O)O)cn(C3CC3)c12 (configuration not stated)
O=C(Nc1cccnc1)c1cc([N+](=O)[O-])ccc1Cl
C[n+]1ccccc1C1CCCC/C1=N\Nc1ccc([N+](=O)[O-])cc1[N+](=O)[O-] (configuration not stated)
Cc1nc2nc[nH]n2c(=O)c1NC(=O)c1cccc(OCC(C)C)c1
O=C(N/N=C/c1ccoc1)c1ccc(Cl)cc1Cl
COc1ccc(S(=O)(=O)NCCOc2ccccc2)cc1F
COC(=O)c1ccc(CNC(=O)C2CCC(=O)N(Cc3ccccn3)C2)cc1 (configuration not stated)
O=C(NCCc1csc(-c2ccccc2)n1)c1ccccc1F
FC(F)(F)c1cccc(Cc2noc(CN3CCC(N4CCCCC4)CC3)n2)c1
CN(C)S(=O)(=O)c1ccc(NC(=O)COC(=O)Cn2[nH]c(=O)c3ccccc3c2=O)cc1
O=Cc1c(Cl)cccc1Cl
COc1ccc2c(c1)c(=O)c(C(=O)c1ccc(Cl)cc1)cn2CC(=O)Nc1ccc(F)cc1
Fc1cccc2ncnc(OCc3ccccc3)c12
Cc1cc(NC(=O)C(C)SCC(=O)Nc2ccccc2N2CCCCC2)no1 (configuration not stated)
CCOC(=O)N1CCN(C(=O)c2ccc3c(c2)N(Cc2ccc(C)cc2)CCS3)CC1
O=C(CC(c1ccccc1)c1cc(Cl)ccc1O)NCCN1CCOCC1 (configuration not stated)
CC[C@]1(C(=O)OC)[C@H]2C(=O)N(Cc3ccccc3)C(=O)[C@H]2[C@H]2CN=C(SCc3ccc(C#N)cc3)N21
CN(C(=O)CSc1nnc(-c2ccc(C(C)(C)C)cc2)n1C)C1CCS(=O)(=O)C1 (configuration not stated)
COC(=O)c1c(NC(=O)c2ccccc2F)sc2c1C(C(=O)OC)CC2 (configuration not stated)
CC(C)(C)C(=O)Nc1c(Br)c(C2CC2)nn1-c1ccccc1
CCOc1ccc(C(C)=O)cc1COC(=O)c1cnc(Cl)c(Cl)c1
COc1cccc(-c2nn(C)c3sc(C(=O)N4CCN(c5ccccc5)CC4)cc23)c1
O=C(NCCc1ccccn1)c1nc(Cn2cc([N+](=O)[O-])cn2)no1
CC(C)C(=O)N1CCN(CCN=CC2=C(O)CC(c3ccco3)CC2=O)CC1 (configuration not stated)
CN(C)S(=O)(=O)c1cccc(NC(=O)Cc2ccsc2)c1
CCc1ccc(C(=O)CSc2nnc(C)c(=O)[nH]2)cc1
CCOC(=O)N1CCC(N(CCOC)C(=O)Nc2ccc(C)c(C)c2)CC1
COc1ccc(-c2cc(C(=O)N3CCN(Cc4ccc5c(c4)OCO5)CC3)on2)cc1OC
S=C(NCCc1ccccc1)N1CCn2cccc2C1c1ccncc1 (configuration not stated)
O=C(NC(=S)Nc1ccccc1N1CCCCC1)c1ccc(F)cc1
CCOc1ccc(OCC)c(NC(=O)C(NS(=O)(=O)c2ccc3c(c2)oc(=O)n3C)C(C)C)c1 (configuration not stated)
FC(F)(F)c1cccc(N/N=C/c2ccccc2)c1
COc1cc(C(c2c(NC(=O)c3ccco3)sc(C)c2C)N2CCOCC2)cc(OC)c1OC (configuration not stated)
CC1(C)Cc2ccccc2-c2nnc(-c3cccc(O)c3)n21
CCOc1ccc(CN(Cc2ccco2)S(=O)(=O)c2ccc(-n3cnnn3)c(OC)c2)cc1
CCOc1ccc(S(=O)(=O)N(CC(=O)NCC(F)(F)F)Cc2ccco2)cc1
COc1ccc(-c2c(NC(=O)c3ccco3)oc3ccc(Cl)cc3c2=O)cc1
Fc1cc(Br)ccc1NC(=S)Nc1cccnc1
Cc1ccc(OCC(=O)c2cc(C)n(Cc3ccco3)c2C)c([N+](=O)[O-])n1
